47 substances from PMC11024108 can be followed below.

What all share (assay): cross-link between two proteins; cross-linking mass spectrometry
In experiment [1] the target is Gamma-enolase (UniProt P17183).
Experiment [2] addresses Gamma-soluble NSF attachment protein (UniProt Q9CWZ7).
The target of experiment [3] is Glutamate receptor 2 (UniProt P23819).
In experiment [4] the target is Glyceraldehyde-3-phosphate dehydrogenase (UniProt P16858).
Experiment [5] has as its target Guanine nucleotide-binding protein G(I)/G(S)/G(O) subunit gamma-5 (UniProt P63218).
Experiment [6] has as its target Guanine nucleotide-binding protein G(I)/G(S)/G(T) subunit beta-1 (UniProt P62874).
The target in experiment [7] is Guanine nucleotide-binding protein subunit beta-4 (UniProt Q9HAV0).
The target in experiment [8] is Heat shock cognate 71 kDa protein (UniProt P11142).
Experiment [9] deals with Heat shock cognate 71 kDa protein (UniProt P63017).
Experiment [10] deals with Hemoglobin subunit beta-1 (UniProt P02088).
In experiment [11] the target is Histone H2B type 1-H (UniProt Q93079).
Experiment [12] addresses Hyaluronan and proteoglycan link protein 1 (UniProt Q9QUP5).
The target in experiment [13] is Insulin-like growth factor 1 receptor (UniProt Q60751).
The target in experiment [14] is Intersectin-1 (UniProt Q9Z0R4).
For experiment [15], the target named is Kinesin heavy chain isoform 5C (UniProt P28738).
For experiment [16], the target named is Kinesin light chain 2 (UniProt O88448).
In experiment [17] the target is Lanosterol 14-alpha demethylase (UniProt Q16850).
The target of experiment [18] is Lysocardiolipin acyltransferase 1 (UniProt Q6UWP7).
The target in experiment [19] is Limbic system-associated membrane protein (UniProt Q8BLK3).
In experiment [20] the target is Melanoma inhibitory activity protein 2 (UniProt Q91ZV0).
The target of experiment [21] is Microtubule-associated protein 1A (UniProt Q9QYR6).
In experiment [22] the target is Mitochondrial import inner membrane translocase subunit TIM16 (UniProt Q9Y3D7).
Experiment [23] addresses Mitochondrial import inner membrane translocase subunit Tim9 (UniProt Q9Y5J7).
The target in experiment [24] is Monocarboxylate transporter 1 (UniProt P53985).
The target of experiment [25] is Myosin light chain 6B (UniProt Q8CI43).
Experiment [26] addresses Myosin-14 (UniProt Q6URW6).
Experiment [27] deals with Myosin-9 (UniProt Q8VDD5).
Experiment [28] concerns the target NADPH:adrenodoxin oxidoreductase, mitochondrial (UniProt P22570).
Experiment [29] has as its target Neurofascin (UniProt Q810U3).
Experiment [30] concerns the target Neuronal pentraxin receptor (UniProt Q99J85).
The target of experiment [31] is Neuronal-specific septin-3 (UniProt Q9Z1S5).
In experiment [32] the target is Septin-11 (UniProt Q8C1B7).
In experiment [33] the target is Septin-6 (UniProt Q9R1T4).
For experiment [34], the target named is Septin-8 (UniProt Q8CHH9).
The target in experiment [35] is Septin-9 (UniProt Q80UG5).
Experiment [36] deals with Neutral alpha-glucosidase AB (UniProt Q14697).
Experiment [37] concerns the target Non-POU domain-containing octamer-binding protein (UniProt Q99K48).
In experiment [38] the target is Non-selective voltage-gated ion channel VDAC2 (UniProt P45880).
The target of experiment [39] is Non-selective voltage-gated ion channel VDAC3 (UniProt Q9Y277).
Experiment [40] addresses Nucleosome assembly protein 1-like 4 (UniProt Q78ZA7).
Experiment [41] has as its target Osteopetrosis-associated transmembrane protein 1 (UniProt Q86WC4).
Experiment [42] concerns the target Peptidyl-prolyl cis-trans isomerase B (UniProt P23284).
In experiment [43] the target is Peroxiredoxin-2 (UniProt Q61171).
Experiment [44] addresses Peroxiredoxin-4 (UniProt Q13162).
In experiment [45] the target is Peroxisomal bifunctional enzyme (UniProt Q08426).
Experiment [46] addresses Phosphoglycerate mutase 1 (UniProt Q9DBJ1).
The target in experiment [47] is Plasma membrane calcium-transporting ATPase 4 (UniProt Q6Q477).
Experiment [48] deals with Polymerase delta-interacting protein 2 (UniProt Q9Y2S7).
The target of experiment [49] is Potassium voltage-gated channel subfamily A member 2 (UniProt P63141).
For experiment [50], the target named is Prefoldin subunit 5 (UniProt Q99471).
In experiment [51] the target is Prostaglandin E synthase 2 (UniProt Q9H7Z7).
Experiment [52] deals with Proteasome activator complex subunit 2 (UniProt P97372).
For experiment [53], the target named is Proteasome subunit alpha type-6 (UniProt P60900).
The target of experiment [54] is Proteasome subunit alpha type-6 (UniProt Q9QUM9).
Experiment [55] addresses Proteasome subunit alpha type-7 (UniProt Q9Z2U0).

Sequence of Membrane-associated progesterone receptor component 1, O00264 (O00264 whole entry): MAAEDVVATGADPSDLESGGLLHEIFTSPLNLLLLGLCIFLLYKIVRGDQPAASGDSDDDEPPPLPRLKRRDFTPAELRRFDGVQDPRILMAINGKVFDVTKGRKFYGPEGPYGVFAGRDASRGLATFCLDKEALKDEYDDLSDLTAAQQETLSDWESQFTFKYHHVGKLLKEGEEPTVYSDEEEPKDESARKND
Sequence of Kinesin heavy chain isoform 5C (P28738 whole entry, canonical isoform): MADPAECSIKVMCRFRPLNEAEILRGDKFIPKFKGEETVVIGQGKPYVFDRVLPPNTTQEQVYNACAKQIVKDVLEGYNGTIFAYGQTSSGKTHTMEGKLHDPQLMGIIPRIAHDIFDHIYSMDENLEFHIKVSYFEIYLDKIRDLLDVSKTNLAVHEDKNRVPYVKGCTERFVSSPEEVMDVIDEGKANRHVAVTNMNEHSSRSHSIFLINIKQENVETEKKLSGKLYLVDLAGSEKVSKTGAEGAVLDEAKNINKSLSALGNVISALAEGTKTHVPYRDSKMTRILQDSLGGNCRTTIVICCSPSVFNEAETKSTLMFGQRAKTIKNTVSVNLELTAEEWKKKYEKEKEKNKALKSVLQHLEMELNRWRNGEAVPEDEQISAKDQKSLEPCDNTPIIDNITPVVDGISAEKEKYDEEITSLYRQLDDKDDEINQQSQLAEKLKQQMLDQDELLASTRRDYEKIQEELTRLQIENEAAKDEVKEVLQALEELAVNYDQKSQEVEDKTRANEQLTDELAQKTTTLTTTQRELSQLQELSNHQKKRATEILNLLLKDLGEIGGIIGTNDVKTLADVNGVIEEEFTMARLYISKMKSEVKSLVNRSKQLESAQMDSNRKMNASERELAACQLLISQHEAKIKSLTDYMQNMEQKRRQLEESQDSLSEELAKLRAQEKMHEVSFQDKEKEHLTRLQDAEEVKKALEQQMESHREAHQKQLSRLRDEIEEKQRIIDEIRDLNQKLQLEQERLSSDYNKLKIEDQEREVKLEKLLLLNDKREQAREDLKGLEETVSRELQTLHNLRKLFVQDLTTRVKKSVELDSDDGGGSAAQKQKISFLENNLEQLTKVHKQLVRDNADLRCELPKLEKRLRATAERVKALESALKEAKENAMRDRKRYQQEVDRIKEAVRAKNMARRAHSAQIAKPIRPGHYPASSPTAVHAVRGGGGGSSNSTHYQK
Sequence of Myosin light chain 6B (Q8CI43 whole entry): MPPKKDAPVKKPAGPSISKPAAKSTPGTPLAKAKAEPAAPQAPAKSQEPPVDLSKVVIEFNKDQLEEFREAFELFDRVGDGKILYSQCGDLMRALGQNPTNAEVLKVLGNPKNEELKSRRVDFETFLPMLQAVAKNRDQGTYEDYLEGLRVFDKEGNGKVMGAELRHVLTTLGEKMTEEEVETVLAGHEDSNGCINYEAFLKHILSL
Sequence of Non-selective voltage-gated ion channel VDAC3 (Q9Y277 whole entry): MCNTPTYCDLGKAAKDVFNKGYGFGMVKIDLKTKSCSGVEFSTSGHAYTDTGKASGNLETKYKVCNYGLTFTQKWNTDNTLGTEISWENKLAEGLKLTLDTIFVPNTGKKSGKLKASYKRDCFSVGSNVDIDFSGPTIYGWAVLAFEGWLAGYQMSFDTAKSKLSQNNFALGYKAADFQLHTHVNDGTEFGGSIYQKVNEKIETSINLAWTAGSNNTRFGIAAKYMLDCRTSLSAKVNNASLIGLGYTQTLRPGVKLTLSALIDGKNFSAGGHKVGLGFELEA
Sequence of Neuronal-specific septin-3 (Q9Z1S5 whole entry): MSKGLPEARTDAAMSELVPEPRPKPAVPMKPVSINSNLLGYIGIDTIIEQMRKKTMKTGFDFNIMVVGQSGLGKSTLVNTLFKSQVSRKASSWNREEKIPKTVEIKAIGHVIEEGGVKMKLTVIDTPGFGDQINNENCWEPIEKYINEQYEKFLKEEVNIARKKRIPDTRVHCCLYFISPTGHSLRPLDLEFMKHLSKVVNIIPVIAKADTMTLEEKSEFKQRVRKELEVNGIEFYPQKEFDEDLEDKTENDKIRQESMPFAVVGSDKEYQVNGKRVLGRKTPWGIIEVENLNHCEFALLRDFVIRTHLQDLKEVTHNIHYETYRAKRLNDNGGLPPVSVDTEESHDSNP
Sequence of Hemoglobin subunit alpha, P01942 (P01942 whole entry): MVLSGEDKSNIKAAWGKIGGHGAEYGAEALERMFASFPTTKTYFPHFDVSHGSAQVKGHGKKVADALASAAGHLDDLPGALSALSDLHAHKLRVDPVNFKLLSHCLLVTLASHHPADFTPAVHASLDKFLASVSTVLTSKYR
Sequence of Limbic system-associated membrane protein (Q8BLK3 whole entry): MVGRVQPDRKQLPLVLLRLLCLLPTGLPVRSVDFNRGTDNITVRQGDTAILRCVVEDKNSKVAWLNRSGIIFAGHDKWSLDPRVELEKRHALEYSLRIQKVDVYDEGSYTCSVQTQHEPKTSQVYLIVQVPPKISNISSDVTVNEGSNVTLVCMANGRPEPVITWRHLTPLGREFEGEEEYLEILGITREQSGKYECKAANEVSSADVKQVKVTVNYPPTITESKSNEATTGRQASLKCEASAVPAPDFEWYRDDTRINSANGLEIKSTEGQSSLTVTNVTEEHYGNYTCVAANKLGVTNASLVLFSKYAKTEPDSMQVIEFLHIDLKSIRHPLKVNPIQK
Sequence of Septin-8 (Q8CHH9 whole entry): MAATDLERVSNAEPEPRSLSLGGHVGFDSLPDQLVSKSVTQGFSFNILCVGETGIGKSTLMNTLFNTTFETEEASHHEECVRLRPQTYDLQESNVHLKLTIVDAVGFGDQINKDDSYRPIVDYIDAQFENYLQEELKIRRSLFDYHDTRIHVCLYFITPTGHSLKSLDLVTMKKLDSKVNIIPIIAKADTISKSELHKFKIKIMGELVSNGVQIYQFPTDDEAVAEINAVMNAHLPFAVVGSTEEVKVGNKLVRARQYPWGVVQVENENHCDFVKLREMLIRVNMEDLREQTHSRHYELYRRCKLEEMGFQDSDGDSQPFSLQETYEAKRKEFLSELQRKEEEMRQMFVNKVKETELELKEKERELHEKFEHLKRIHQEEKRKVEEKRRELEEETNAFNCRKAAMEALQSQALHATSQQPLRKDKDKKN
Sequence of Monocarboxylate transporter 1 (P53985 whole entry): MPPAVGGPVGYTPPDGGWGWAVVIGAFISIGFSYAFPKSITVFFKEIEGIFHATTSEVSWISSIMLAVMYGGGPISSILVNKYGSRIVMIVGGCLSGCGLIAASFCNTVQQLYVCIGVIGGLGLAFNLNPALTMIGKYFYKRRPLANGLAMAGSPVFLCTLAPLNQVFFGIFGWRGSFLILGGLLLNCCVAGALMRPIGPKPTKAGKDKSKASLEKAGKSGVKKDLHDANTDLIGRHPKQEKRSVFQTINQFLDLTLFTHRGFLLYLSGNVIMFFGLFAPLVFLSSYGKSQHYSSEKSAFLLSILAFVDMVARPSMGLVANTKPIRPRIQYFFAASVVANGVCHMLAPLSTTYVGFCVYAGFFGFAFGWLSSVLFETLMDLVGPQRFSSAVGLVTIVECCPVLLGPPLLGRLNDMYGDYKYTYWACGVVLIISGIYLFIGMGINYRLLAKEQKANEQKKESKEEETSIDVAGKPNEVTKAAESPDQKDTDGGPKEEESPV
Sequence of Guanine nucleotide-binding protein G(I)/G(S)/G(O) subunit gamma-5 (P63218 whole entry): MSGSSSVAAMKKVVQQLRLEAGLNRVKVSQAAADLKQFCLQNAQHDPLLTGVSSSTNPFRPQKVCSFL
Sequence of Heat shock protein HSP 90-beta, P08238 (P08238 whole entry): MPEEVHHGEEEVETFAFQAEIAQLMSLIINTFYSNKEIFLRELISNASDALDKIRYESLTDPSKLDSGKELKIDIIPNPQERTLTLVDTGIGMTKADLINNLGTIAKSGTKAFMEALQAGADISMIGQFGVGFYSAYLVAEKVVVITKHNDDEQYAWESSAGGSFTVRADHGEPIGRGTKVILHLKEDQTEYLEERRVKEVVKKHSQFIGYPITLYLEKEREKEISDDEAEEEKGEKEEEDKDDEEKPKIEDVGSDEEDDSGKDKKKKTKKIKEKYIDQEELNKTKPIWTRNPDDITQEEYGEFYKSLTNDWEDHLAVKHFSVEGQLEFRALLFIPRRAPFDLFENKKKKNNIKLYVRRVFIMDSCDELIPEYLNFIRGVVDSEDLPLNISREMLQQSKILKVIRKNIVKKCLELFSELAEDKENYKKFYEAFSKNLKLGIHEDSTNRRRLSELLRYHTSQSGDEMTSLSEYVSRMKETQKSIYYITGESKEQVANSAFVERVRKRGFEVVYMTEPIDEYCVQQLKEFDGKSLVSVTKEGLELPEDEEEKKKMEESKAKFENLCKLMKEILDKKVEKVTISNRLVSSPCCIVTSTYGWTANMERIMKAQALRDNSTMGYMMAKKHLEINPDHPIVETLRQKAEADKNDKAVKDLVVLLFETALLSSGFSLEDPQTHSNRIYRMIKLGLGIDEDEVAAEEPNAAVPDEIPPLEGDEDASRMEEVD
Sequence of Prefoldin subunit 5 (Q99471 whole entry): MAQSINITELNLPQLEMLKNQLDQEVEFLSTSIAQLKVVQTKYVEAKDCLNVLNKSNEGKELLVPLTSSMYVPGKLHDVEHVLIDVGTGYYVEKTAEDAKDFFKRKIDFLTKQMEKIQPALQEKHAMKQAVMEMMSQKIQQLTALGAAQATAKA
Sequence of Peptidyl-prolyl cis-trans isomerase B (P23284 whole entry): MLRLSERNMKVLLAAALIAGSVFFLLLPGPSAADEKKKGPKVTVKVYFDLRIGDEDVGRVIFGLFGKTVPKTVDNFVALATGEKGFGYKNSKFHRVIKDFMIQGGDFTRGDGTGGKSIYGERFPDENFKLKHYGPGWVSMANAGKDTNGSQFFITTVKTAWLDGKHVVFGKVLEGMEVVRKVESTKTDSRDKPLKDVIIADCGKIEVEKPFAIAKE
Sequence of Gamma-soluble NSF attachment protein (Q9CWZ7 whole entry): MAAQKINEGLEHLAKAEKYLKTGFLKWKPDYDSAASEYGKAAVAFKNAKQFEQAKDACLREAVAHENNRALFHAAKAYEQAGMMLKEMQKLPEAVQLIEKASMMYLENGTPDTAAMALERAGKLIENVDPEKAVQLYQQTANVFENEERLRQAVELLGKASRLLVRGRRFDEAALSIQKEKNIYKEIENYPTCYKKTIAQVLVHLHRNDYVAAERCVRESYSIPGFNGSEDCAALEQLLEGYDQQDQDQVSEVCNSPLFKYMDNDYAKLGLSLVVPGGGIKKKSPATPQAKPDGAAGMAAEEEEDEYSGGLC

In the case of Alpha-enolase, P17182, the “listed as a hit” value in [1] is “yes”.

Turning to “Beta-soluble NSF attachment protein, P28663”, in [2], the “listed as a hit” value is given as “yes”. With “DOMON domain-containing protein FRRS1L, B1AXV0”, the “listed as a hit” value in experiment [3] is “yes”. In the case of “Fructose-bisphosphate aldolase A, P05064”, the “listed as a hit” value in experiment [4] is given as “yes”. As to “Guanine nucleotide-binding protein G(I)/G(S)/G(T) subunit beta-2, P62879”, the “listed as a hit” value in [5] is recorded as “yes”. As for “Guanine nucleotide-binding protein G(I)/G(S)/G(O) subunit gamma-4, P50153”, the “listed as a hit” value in experiment [6] is “yes”. “Guanine nucleotide-binding protein G(I)/G(S)/G(O) subunit gamma-5, P63218”: the “listed as a hit” value in experiment [7] is given as “yes”. Consider Heat shock protein HSP 90-beta, P08238, for which the “listed as a hit” value in experiment [8] is reported as “yes”. On to Heat shock 70 kDa protein 4L, P48722, for which the “listed as a hit” value in experiment [9] was “yes”. For Hemoglobin subunit alpha, P01942, the “listed as a hit” value in experiment [10] was “yes”. Regarding Programmed cell death protein 4, Q53EL6, the “listed as a hit” value in experiment [11] is on record as “yes”. Neurocan core protein, P55066: in experiment [12], the “listed as a hit” value is on record as “yes”. For Insulin receptor, P15208, in [13], the “listed as a hit” value was “yes”. In the case of “Epidermal growth factor receptor substrate 15-like 1, Q60902”, the “listed as a hit” value in experiment [14] was “yes”. With Kinesin light chain 1, O88447, the “listed as a hit” value in experiment [15] and in experiment [16] was “yes” each time.

For “Membrane-associated progesterone receptor component 1, O00264”, the “listed as a hit” value in experiment [17] and in experiment [18] was “yes” throughout.

In the case of Rho-associated protein kinase 2, P70336, the “listed as a hit” value in [19] is “yes”.

With “Transport and Golgi organization protein 1 homolog, Q8BI84”, the “listed as a hit” value in experiment [20] is listed as “yes”. For “Microtubule-associated protein 1B, P14873”, in experiment [21], the “listed as a hit” value is “yes”. For the substance “Mitochondrial import inner membrane translocase subunit TIM14, Q96DA6”, the “listed as a hit” value in experiment [22] is given as “yes”. For the substance “Mitochondrial import inner membrane translocase subunit Tim22, Q9Y584”, the “listed as a hit” value in experiment [23] is reported as “yes”.

In the case of Basigin, P35613, in [24], the “listed as a hit” value is “yes”.

In the case of Myosin-10, Q61879, the “listed as a hit” value in [25], in [26] and in experiment [27] was “yes” each time. Regarding “Dihydrolipoyl dehydrogenase, mitochondrial, P09622”, in [28], the “listed as a hit” value is on record as “yes”.

With Contactin-associated protein 1, O54991, the “listed as a hit” value in experiment [29] is on record as “yes”. As for Neuronal pentraxin-1, Q62443, the “listed as a hit” value in experiment [30] is “yes”. For the substance Septin-7, O55131, the “listed as a hit” value in experiment [31], in experiment [32], in experiment [33], in experiment [34] and in [35] was “yes” each time. For the substance Calreticulin, P27797, the “listed as a hit” value in experiment [36] is “yes”. “Splicing factor, proline- and glutamine-rich, Q8VIJ6”: the “listed as a hit” value in [37] was “yes”.

On to Hexokinase-1, P19367, for which the “listed as a hit” value in experiment [38] is on record as “yes”.

In the case of “Non-selective voltage-gated ion channel VDAC2, P45880”, the “listed as a hit” value in [39] is given as “yes”. “Nucleosome assembly protein 1-like 1, P28656”: in experiment [40], the “listed as a hit” value is “yes”.

With “H(+)/Cl(-) exchange transporter 7, P51798”, the “listed as a hit” value in [41] is on record as “yes”. As for Protein disulfide-isomerase A4, P13667, the “listed as a hit” value in [42] is listed as “yes”. Peroxiredoxin-1, P35700: the “listed as a hit” value in experiment [43] is “yes”. With Peroxiredoxin-1, Q06830, the “listed as a hit” value in experiment [44] was “yes”. Consider Catalase, P04040, for which the “listed as a hit” value in experiment [45] was “yes”.

Turning to Phosphoglycerate mutase 2, O70250, the “listed as a hit” value in experiment [46] is “yes”. In the case of “Plasma membrane calcium-transporting ATPase 1, G5E829”, the “listed as a hit” value in experiment [47] is “yes”. As to “ATP-dependent clpX-like chaperone, mitochondrial, O76031”, the “listed as a hit” value in experiment [48] is “yes”.

Take “Voltage-gated potassium channel subunit beta-2, P62482”: in [49], the “listed as a hit” value is listed as “yes”. As for Prefoldin subunit 1, O60925, the “listed as a hit” value in experiment [50] was “yes”.

For “Glycerol-3-phosphate dehydrogenase, mitochondrial, P43304”, the “listed as a hit” value in [51] is given as “yes”.

For the substance “Proteasome activator complex subunit 1, P97371”, the “listed as a hit” value in experiment [52] is on record as “yes”. As for Proteasome subunit alpha type-2, P25787, the “listed as a hit” value in experiment [53] is “yes”. For the substance Proteasome subunit alpha type-2, P49722, the “listed as a hit” value in [54] is listed as “yes”.

With Proteasome subunit alpha type-4, Q9R1P0, in [55], the “listed as a hit” value was “yes”.
